“And” between values parts separate entries of the source, which are not always exact repeats. Identical values can stand only once. Screen size: about 5,500 compounds; about 2,000 (36%) were called active. Not shown: some 18% with an inconclusive outcome. This is one part of the list. Unmarked numbers belong to inactive results. Cut-off read from the data, not from the text of the source: active = normalized growth mostly below about 0.91 (no sharp cut-off); inconclusive = no clear call, values can overlap the other calls; inactive = mostly above about 0.92.
Assay: chemical genetic growth profiling, strain panel (AID 1159580);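 note: tested at 20 µM; growth read once vehicle control cultures reached saturation at 30 °C; 1 = growth at the plate median or of vehicle wells; lower values mean less growth of the strain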
Details: growth OD

Which normalized growth (S. cerevisiae deletion strains, locus YJR075W, strain HOC1, active compounds read low) does the source give for CCCCNc1ccc(C(=O)OCCN(C)C)cc1 here?
Its normalized growth is 1.02.

And the normalized growth (S. cerevisiae deletion strains, locus YKL009W, strain mrt4, active compounds read low)?
The normalized growth was 1.02.

And the normalized growth (S. cerevisiae deletion strains, locus YKL068W, active compounds read low)?
Its normalized growth is 1.01.

What about the normalized growth (S. cerevisiae deletion strains, locus YKL085W, strain MDH1 (second series), active compounds read low) of the same compound?
The normalized growth was 1.01.

And the normalized growth (S. cerevisiae deletion strains, locus YKL085W, strain MDH1, active compounds read low)?
Its normalized growth is 1.01.

And the normalized growth (S. cerevisiae deletion strains, locus YKL160W, strain elf1, active compounds read low)?
The normalized growth was 1.03.

What about the normalized growth (S. cerevisiae deletion strains, locus YKL190W, strain CNB1, active compounds read low) of the same compound?
The normalized growth was 1.01.

What about the normalized growth (S. cerevisiae deletion strains, locus YKR001C, strain vps1, active compounds read low) of the same compound?
The normalized growth was 1.01.

What about the normalized growth (S. cerevisiae deletion strains, locus YKR026C, strain gcn3, active compounds read low) of the same compound?
The normalized growth was 1.01.

And the normalized growth (S. cerevisiae deletion strains, locus YKR091W, strain srl3, active compounds read low)?
The normalized growth was 1.01.

And the normalized growth (S. cerevisiae deletion strains, locus YLL001W, strain dnm1, active compounds read low)?
The normalized growth was 1.

And the normalized growth (S. cerevisiae deletion strains, locus YLL026W, active compounds read low)?
The normalized growth was 1.01.

And the normalized growth (S. cerevisiae deletion strains, locus YLL041C, strain sdh2, active compounds read low)?
Its normalized growth is 0.998.

And the normalized growth (S. cerevisiae deletion strains, locus YLR027C, strain aat2, active compounds read low)?
The normalized growth was 1.01.

And the normalized growth (S. cerevisiae deletion strains, locus YLR039C, strain RIC1, active compounds read low)?
The normalized growth was 1.14.

What about the normalized growth (S. cerevisiae deletion strains, locus YLR058C, strain SHM2, active compounds read low) of the same compound?
The normalized growth was 1.01.

What about the normalized growth (S. cerevisiae deletion strains, locus YLR102C, strain apc9, active compounds read low) of the same compound?
Its normalized growth is 1.02.

What about the normalized growth (S. cerevisiae deletion strains, locus YLR113W, strain HOG1, active compounds read low) of the same compound?
The normalized growth was 0.982.

What about the normalized growth (S. cerevisiae deletion strains, locus YLR221C, strain rsa3, active compounds read low) of the same compound?
The normalized growth was 0.975.

What about the normalized growth (S. cerevisiae deletion strains, locus YLR258W, strain gsy2, active compounds read low) of the same compound?
Its normalized growth is 1.02.

What about the normalized growth (S. cerevisiae deletion strains, locus YLR262C, strain YPT6 (second series), active compounds read low) of the same compound?
The normalized growth was 1.05.

And the normalized growth (S. cerevisiae deletion strains, locus YLR262C, strain YPT6, active compounds read low)?
Its normalized growth is 1.13.

What about the normalized growth (S. cerevisiae deletion strains, locus YLR268W, strain sec22, active compounds read low) of the same compound?
Its normalized growth is 1.04.

And the normalized growth (S. cerevisiae deletion strains, locus YLR320W, strain mms22, active compounds read low)?
Its normalized growth is 0.988.

What about the normalized growth (S. cerevisiae deletion strains, locus YLR330W, strain CHS5, active compounds read low) of the same compound?
Its normalized growth is 1.

And the normalized growth (S. cerevisiae deletion strains, locus YLR342W, strain FKS1 (second series), active compounds read low)?
Its normalized growth is 1.

And the normalized growth (S. cerevisiae deletion strains, locus YLR342W, strain FKS1, active compounds read low)?
Its normalized growth is 1.02.

What about the normalized growth (S. cerevisiae deletion strains, locus YLR357W, strain rsc2, active compounds read low) of the same compound?
Its normalized growth is 1.13.

And the normalized growth (S. cerevisiae deletion strains, locus YLR370C, strain arc18, active compounds read low)?
The normalized growth was 1.01.

And the normalized growth (S. cerevisiae deletion strains, locus YLR371W, strain rom2, active compounds read low)?
The normalized growth was 1.02.

And the normalized growth (S. cerevisiae deletion strains, locus YLR384C, strain iki3, active compounds read low)?
The normalized growth was 1.02.

What about the normalized growth (S. cerevisiae deletion strains, locus YLR418C, strain cdc73, active compounds read low) of the same compound?
The normalized growth was 1.01.

And the normalized growth (S. cerevisiae deletion strains, locus YML016C, strain PPZ1, active compounds read low)?
The normalized growth was 1.

What about the normalized growth (S. cerevisiae deletion strains, locus YML032C, strain rad52, active compounds read low) of the same compound?
The normalized growth was 1.02.

What about the normalized growth (S. cerevisiae deletion strains, locus YML120C, strain ndi1, active compounds read low) of the same compound?
Its normalized growth is 0.995.

What about the normalized growth (S. cerevisiae deletion strains, locus YML124C, strain tub3, active compounds read low) of the same compound?
Its normalized growth is 1.02.

What about the normalized growth (S. cerevisiae deletion strains, locus YMR058W, strain fet3, active compounds read low) of the same compound?
The normalized growth was 1.02.

And the normalized growth (S. cerevisiae deletion strains, locus YMR078C, strain ctf18, active compounds read low)?
The normalized growth was 1.02.

What about the normalized growth (S. cerevisiae deletion strains, locus YMR125W, strain sto1, active compounds read low) of the same compound?
Its normalized growth is 1.05.

And the normalized growth (S. cerevisiae deletion strains, locus YMR129W, active compounds read low)?
The normalized growth was 1.01.

What about the normalized growth (S. cerevisiae deletion strains, locus YMR205C, strain PFK2, active compounds read low) of the same compound?
The normalized growth was 1.02.

And the normalized growth (S. cerevisiae deletion strains, locus YMR223W, strain ubp8, active compounds read low)?
The normalized growth was 1.01.

What about the normalized growth (S. cerevisiae deletion strains, locus YMR231W, strain pep5, active compounds read low) of the same compound?
Its normalized growth is 1.02.

What about the normalized growth (S. cerevisiae deletion strains, locus YMR307W, strain GAS1, active compounds read low) of the same compound?
The normalized growth was 0.943 and 1.02.

And the normalized growth (S. cerevisiae deletion strains, locus YNL067W, strain RPL9B, active compounds read low)?
Its normalized growth is 1.01.

What about the normalized growth (S. cerevisiae deletion strains, locus YNL071W, strain lat1, active compounds read low) of the same compound?
The normalized growth was 1.02.

What about the normalized growth (S. cerevisiae deletion strains, locus YNL128W, strain TEP1, active compounds read low) of the same compound?
The normalized growth was 1.02.

What about the normalized growth (S. cerevisiae deletion strains, locus YNL153C, strain GIM3, active compounds read low) of the same compound?
Its normalized growth is 1.

And the normalized growth (S. cerevisiae deletion strains, locus YNL175C, strain NOP13, active compounds read low)?
Its normalized growth is 1.01.

And the normalized growth (S. cerevisiae deletion strains, locus YNL183C, strain NPR1, active compounds read low)?
The normalized growth was 0.93.

What about the normalized growth (S. cerevisiae deletion strains, locus YNL197C, strain WHI3, active compounds read low) of the same compound?
Its normalized growth is 0.982.

And the normalized growth (S. cerevisiae deletion strains, locus YNL209W, strain ssb2, active compounds read low)?
Its normalized growth is 1.02.

What about the normalized growth (S. cerevisiae deletion strains, locus YNL224C, strain SQS1, active compounds read low) of the same compound?
The normalized growth was 0.99.

And the normalized growth (S. cerevisiae deletion strains, locus YNL233W, strain BNI4, active compounds read low)?
Its normalized growth is 1.

What about the normalized growth (S. cerevisiae deletion strains, locus YNL248C, strain rpa49, active compounds read low) of the same compound?
Its normalized growth is 1.13 [resistant] (active).

And the normalized growth (S. cerevisiae deletion strains, locus YNL250W, strain rad50, active compounds read low)?
The normalized growth was 0.998.

What about the normalized growth (S. cerevisiae deletion strains, locus YNL271C, strain bni1, active compounds read low) of the same compound?
Its normalized growth is 1.01.

What about the normalized growth (S. cerevisiae deletion strains, locus YNL298W, strain CLA4, active compounds read low) of the same compound?
Its normalized growth is 1.02.

And the normalized growth (S. cerevisiae deletion strains, locus YNL307C, strain MCK1, active compounds read low)?
The normalized growth was 1.02.

What about the normalized growth (S. cerevisiae deletion strains, locus YNL322C, strain KRE1 (second series), active compounds read low) of the same compound?
Its normalized growth is 1.01.

What about the normalized growth (S. cerevisiae deletion strains, locus YNL322C, strain KRE1, active compounds read low) of the same compound?
Its normalized growth is 1.01 and 1.02.

What about the normalized growth (S. cerevisiae deletion strains, locus YNR049C, strain mso1, active compounds read low) of the same compound?
Its normalized growth is 1.02.

What about the normalized growth (S. cerevisiae deletion strains, locus YNR052C, strain pop2, active compounds read low) of the same compound?
The normalized growth was 1.01.

What about the normalized growth (S. cerevisiae deletion strains, locus YOL006C, strain TOP1, active compounds read low) of the same compound?
Its normalized growth is 0.943.

And the normalized growth (S. cerevisiae deletion strains, locus YOL012C, strain htz1)?
Its normalized growth is 0.973.

What about the normalized growth (S. cerevisiae deletion strains, locus YOL147C, strain pex11, active compounds read low) of the same compound?
The normalized growth was 1.02.

What about the normalized growth (S. cerevisiae deletion strains, locus YOR001W, strain rrp6, active compounds read low) of the same compound?
The normalized growth was 0.954.

And the normalized growth (S. cerevisiae deletion strains, locus YOR061W, strain CKA2, active compounds read low)?
The normalized growth was 1.

What about the normalized growth (S. cerevisiae deletion strains, locus YOR069W, strain VPS5, active compounds read low) of the same compound?
The normalized growth was 1.01.

And the normalized growth (S. cerevisiae deletion strains, locus YOR070C, strain gyp1, active compounds read low)?
The normalized growth was 1.

And the normalized growth (S. cerevisiae deletion strains, locus YOR080W, strain dia2, active compounds read low)?
Its normalized growth is 1.

What about the normalized growth (S. cerevisiae deletion strains, locus YOR083W, strain WHI5 (second series), active compounds read low) of the same compound?
Its normalized growth is 0.999.

What about the normalized growth (S. cerevisiae deletion strains, locus YOR083W, strain WHI5, active compounds read low) of the same compound?
The normalized growth was 1.02.

What about the normalized growth (S. cerevisiae deletion strains, locus YOR106W, strain vam3, active compounds read low) of the same compound?
Its normalized growth is 1.04.

And the normalized growth (S. cerevisiae deletion strains, locus YOR136W, strain idh2, active compounds read low)?
Its normalized growth is 1.02.

And the normalized growth (S. cerevisiae deletion strains, locus YOR144C, strain elg1, active compounds read low)?
Its normalized growth is 1.01.

What about the normalized growth (S. cerevisiae deletion strains, locus YOR184W, strain ser1, active compounds read low) of the same compound?
Its normalized growth is 1.04.

What about the normalized growth (S. cerevisiae deletion strains, locus YOR231W, strain MKK1, active compounds read low) of the same compound?
Its normalized growth is 0.995.

What about the normalized growth (S. cerevisiae deletion strains, locus YOR265W, strain rbl2, active compounds read low) of the same compound?
Its normalized growth is 1.02.

What about the normalized growth (S. cerevisiae deletion strains, locus YOR270C, strain vph1, active compounds read low) of the same compound?
The normalized growth was 0.988.

What about the normalized growth (S. cerevisiae deletion strains, locus YOR290C, strain snf2, active compounds read low) of the same compound?
The normalized growth was 1.06.

And the normalized growth (S. cerevisiae deletion strains, locus YOR316C, strain cot1, active compounds read low)?
The normalized growth was 1.02.

What about the normalized growth (S. cerevisiae deletion strains, locus YPL051W, strain arl3, active compounds read low) of the same compound?
The normalized growth was 1.03.

And the normalized growth (S. cerevisiae deletion strains, locus YPL055C, strain LGE1, active compounds read low)?
Its normalized growth is 1.02.

What about the normalized growth (S. cerevisiae deletion strains, locus YPL078C, strain atp4, active compounds read low) of the same compound?
Its normalized growth is 1.04.

What about the normalized growth (S. cerevisiae deletion strains, locus YPL106C, strain sse1, active compounds read low) of the same compound?
The normalized growth was 1.05.

And the normalized growth (S. cerevisiae deletion strains, locus YPL240C, strain hsp82, active compounds read low)?
The normalized growth was 0.998.

And the normalized growth (S. cerevisiae deletion strains, locus YPL241C, strain CIN2, active compounds read low)?
Its normalized growth is 1.

And the normalized growth (S. cerevisiae deletion strains, locus YPL256C, strain CLN2, active compounds read low)?
The normalized growth was 0.964.

What about the normalized growth (S. cerevisiae deletion strains, locus YPR119W, strain clb2, active compounds read low) of the same compound?
The normalized growth was 1.01.

And the normalized growth (S. cerevisiae deletion strains, locus YPR141C, strain kar3, active compounds read low)?
The normalized growth was 1.02.

What about the normalized growth (S. cerevisiae deletion strains, locus YPR163C, strain tif3, active compounds read low) of the same compound?
Its normalized growth is 1.02.

What about the normalized growth (S. cerevisiae deletion strains, locus YPR167C, strain met16, active compounds read low) of the same compound?
Its normalized growth is 1.02.

What about the normalized growth (S. cerevisiae deletion strains, strain wtn01, active compounds read low) of the same compound?
The normalized growth was 1.04.

What about the normalized growth (S. cerevisiae strains, strain wild type, active compounds read low) of the same compound?
The normalized growth was 1.

Reference: PubChem BioAssay AID1159580 (chemical genetic matrix, 2015)
